From PubChem BioAssay (Tox21)
Several values for one entry are separate records, joined by “and”; a condition that tells them apart may be missing. Equal values may be shown once. The source holds several records for some structures; these can differ, active in one and inactive in another. Activity calls are given as the source filed them. A call without a number means that no potency is given here. The call rests on the fitted dose curve; in most records, active means well fitted activation curve with a large enough effect in the repeat runs; inconclusive means weak or mixed curves; inactive means flat fitted curve, though single readings scatter.

Experiment: A CellTox Green Cytotoxicity Assay to monitor cytotoxicity in HepG2 cells - 0 hour (AID 1224882); further: nearly all actives have a fitted effect of over 35% in size
Conditions: CellTox Green fluorescence; series mostly up to 76.8 µM
Excerpt: National Center for Advancing Translational Sciences [NCATS]
NIH Chemical Genomics Center [NCGC]
U.S. Environmental Protection Agency [EPA]
National Institutes of Environmental Health Sciences [NIEHS]
National Toxicology Program [NTP]
Cell-based models are critical for drug discovery. Determining the natural cytotoxic effects resulting from test compounds is an essential research activity. A CellTox Green Cytotoxicity Assay to monitor cytotoxicity in real time of continues cell culture during 40 hours of the compound treatment was used to screen Tox21 10K library compounds in HepG2 cells. CellTox Green Cytotoxicity Assay is a nonlytic, homogeneous, biofluorescent method to measure cytotoxicity in cell culture after experimental manipulation. The assay system uses a proprietary asymmetric cyanine dye that is excluded from viable cells but preferentially stains the dead cell's DNA. […] Viable cells produce no appreciable increases in fluorescence. Therefore, the fluorescence signal produced by the binding interaction with dead cell DNA is proportional to cytotoxicity.
The mixture of HepG2 cell suspension and reagents were dispensed at 600cells/6 ul/well in 1536-well tissue culture treated black solid bottom plates using a Multidrop dispenser. After the assay plates were incubated at a 37 C/5% CO2 incubator for 5 hours, 23 nL of compounds dissolved in DMSO, positive and negative controls was transferred to the assay plate by a pintool work station. The plates were incubated at 37 C for 40 hours. The fluorescence intensity were measured at 0h, 8h, 16h, 24h, 32h and 40h time points using ViewLux plate reader during compound treatment.
Potency means the concentration at half of the fitted maximal effect.

Compound | Potency
COCC(C)N (stereo not given) | inactive
CC(O)COc1ccccc1 (stereo not given) | inactive
CC(C)=CCC/C(C)=C/CO | inactive
CC(=O)c1ccc(S(=O)(=O)NC(=O)NC2CCCCC2)cc1 | inactive
C=C(C)C(N)=O | inactive
COc1ccc(C(=O)c2ccccc2)c(O)c1 | inactive
Cc1c(N(C)CS(=O)(=O)O)c(=O)n(-c2ccccc2)n1C | inactive
CCCCCCCC(=O)OCC(O)CO (stereo not given) | inactive and 26.8 µM (active)
C=CC(=O)NC(C)(C)CS(=O)(=O)O | inactive and 27.5 µM (active)
CCN(CC)CCOC(=O)c1ccc(N)cc1 | inactive
Cc1cccc(Nc2cc(Cl)nc(SCC(=O)O)n2)c1C | inactive
c1ccc2[nH]c(-c3cscn3)nc2c1 | inactive
C[C@]12CC[C@@H]3c4ccc(O)cc4C[C@@H](CCCCCCCCCS(=O)CCCC(F)(F)C(F)(F)F)[C@H]3[C@@H]1CC[C@@H]2O (stereo not given in full) | inactive
CC1=NN(c2ccccc2)C(=O)C1 | inactive
CC(=O)CCC(C)C | inactive and 38.9 µM (active)
CCCCCCCCOc1ccc(C(=O)c2ccccc2)c(O)c1 | inactive
CC1=C(/C=C/C(C)=C/C=C/C(C)=C/C(=O)O)C(C)(C)CCC1 | inactive
Cc1c(N(C)C)c(=O)n(-c2ccccc2)n1C | inactive
O=c1c(-c2ccc(O)cc2)coc2cc(O)cc(O)c12 | inactive
CC1(C)O[C@@H]2[C@@H](CO[C@@]3(COS(N)(=O)=O)OC(C)(C)O[C@@H]23)O1 | inactive

Compound | Potency
NC(=O)N/N=C/c1ccc([N+](=O)[O-])o1 | inactive
NC(=O)c1ccc([N+](=O)[O-])cc1Cl | inactive
NC(N)=NC(N)=NCCc1ccccc1 | inactive
N[C@@H](Cc1c[nH]c2ccc(O)cc12)C(=O)O | inactive
COc1ccccc1NC(=O)CC(C)=O | inactive
C#C[C@]1(O)CC[C@H]2[C@@H]3CCC4=CC(=O)CC[C@@H]4[C@H]3CC[C@@]21CC | inactive
COc1ccc(O)cc1 | inactive
COC(=O)C1CCC(C(=O)OC)CC1 (stereo not given) | inactive
NC(=O)N1c2ccccc2C=Cc2ccccc21 | inactive
Cc1ccc(O)c(-n2nc3ccccc3n2)c1 | inactive
CC(=O)/C=C/C1=C(C)CCCC1(C)C | inactive
CCCCCCCCCCCCCCCCCC(=O)OCC(O)CO (stereo not given) | inactive
N[C@@H](Cc1c[nH]c2ccccc12)C(=O)O | inactive
O=c1cc[nH]c(=O)[nH]1 | inactive
Nc1ccc(N=Nc2ccccc2)c(N)n1 | inactive
COC(=O)c1ccc(O)cc1 | inactive
CCOCCO | inactive
NCCNc1cccc2ccccc12 | inactive
CCN1CCCC1=O | inactive
COc1cc2c(c(OC)c1OC)-c1ccc(OC)c(=O)cc1[C@@H](NC(C)=O)CC2 | inactive
